The experiment deals with PPARg:RXRa 90nM:30nM, anti-RXR (NR concentration 90 nM, RXRa partner concentration 30 nM). Kind of experiment: PBM binding z-score (relative to random genomic background probes); higher = stronger binding; sequences stand for … in GC…GCGATTGACAGCGTAGAATGAAGG
The essentials:
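Binding z-scores were set against random background probes. The data came from custom Agilent 4×180K protein-binding microarrays carrying double-stranded probes with 34-nt variable regions, incubated 1 h with ligand-free nuclear receptor dimers. Partner-specific antibodies detected binding, and scanned fluorescence was regression-normalized.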
TCTGCTAGGTCAGTTGGTCCGCTAACGAGCTGCC: the PBM binding z-score is 0.949.

As to CGAACTCGGTCAAGGACAGTGAATCTCCGCACGC, the PBM binding z-score was -0.129.

CCTCGCAGGCCAATCTGGGTCACTCAAGGCTTGA: the PBM binding z-score turned out to be 1.3.

For the sequence TCATAGAGGTAAAGGTGAAAGTCGAACGATATGA, the PBM binding z-score was determined as 4.88.

With CCTAGTGGGCCATCAGGTCATTGATATCAACGTT, the PBM binding z-score is 2.74.

In the case of ATCGAAAGGTGGAAGGTGAGTATACCCACCCGAA, the PBM binding z-score stood at 1.58.

Take AGAATGAGGTTATACGTAGATCAGGGGAGAAAGT: the PBM binding z-score was 1.06.

TCTATTAGTTGATTAGGGCAACCGCAACAGCGGA yielded a PBM binding z-score of 2.72.

As for ACTTACGGGTTAACGAGGTTATAGCACGCGTATA, the PBM binding z-score is 1.49.

Take CGAACTGGGTCAGAACAGGACAGTGAAGGATGAT: the PBM binding z-score worked out at 3.42.

For TCATATAGGCAAACAGGTGAAAGTCCGTAAGTTA, the PBM binding z-score was determined as 2.91.

In turn, GCACCAAGGTGAATAGGTCGTTGATGAGTAGGCG showed a PBM binding z-score of 0.742.

As for AGAATGAGGTTATTAAGATCAGGGTATTGCGGTC, the PBM binding z-score is 0.93.

On to GCTTGTAGATCAAGGGTAAGAAAGACTAAGCTAA, for which the PBM binding z-score came to 4.14.

ACAGACAGGTGAGTGAAGGTAACTTAGCTGGACG registered a PBM binding z-score of -0.0872.

GCATATAGGTAATACAAGGTGAGAGTCCGATTGT showed a PBM binding z-score of 0.684.

With TCTCGGAGGACACGAAGGGCAGAGCTTTCCAGAG, the PBM binding z-score was found to be 1.13.

CCTGCTAGGTCGTGGTCAGCTAATCTACAGTATG had a PBM binding z-score of 0.0176.

Source of the values: the supplement of paper PMC6555819.
